This passage reports ΔTm results from ChEMBL document CHEMBL5308504, “Tm Shift (DSF) assay results for EUbOPEN Chemogenomics Library” (2023).

In general, ΔTm refers to the shift of the melting midpoint relative to a reference.

Each structure is given as a SMILES string.

In experiment [1] the target is Bromodomain-containing protein 4 (Homo sapiens) (UniProt O60885). As to conditions: Compound concentration 20.0 uM, Protein concentration 2.0 uM, Result type QC Liability.
The target of experiment [2] is T1, Transcription intermediary factor 1-alpha (Homo sapiens) (UniProt O15164).
T1 sequence (whole entry): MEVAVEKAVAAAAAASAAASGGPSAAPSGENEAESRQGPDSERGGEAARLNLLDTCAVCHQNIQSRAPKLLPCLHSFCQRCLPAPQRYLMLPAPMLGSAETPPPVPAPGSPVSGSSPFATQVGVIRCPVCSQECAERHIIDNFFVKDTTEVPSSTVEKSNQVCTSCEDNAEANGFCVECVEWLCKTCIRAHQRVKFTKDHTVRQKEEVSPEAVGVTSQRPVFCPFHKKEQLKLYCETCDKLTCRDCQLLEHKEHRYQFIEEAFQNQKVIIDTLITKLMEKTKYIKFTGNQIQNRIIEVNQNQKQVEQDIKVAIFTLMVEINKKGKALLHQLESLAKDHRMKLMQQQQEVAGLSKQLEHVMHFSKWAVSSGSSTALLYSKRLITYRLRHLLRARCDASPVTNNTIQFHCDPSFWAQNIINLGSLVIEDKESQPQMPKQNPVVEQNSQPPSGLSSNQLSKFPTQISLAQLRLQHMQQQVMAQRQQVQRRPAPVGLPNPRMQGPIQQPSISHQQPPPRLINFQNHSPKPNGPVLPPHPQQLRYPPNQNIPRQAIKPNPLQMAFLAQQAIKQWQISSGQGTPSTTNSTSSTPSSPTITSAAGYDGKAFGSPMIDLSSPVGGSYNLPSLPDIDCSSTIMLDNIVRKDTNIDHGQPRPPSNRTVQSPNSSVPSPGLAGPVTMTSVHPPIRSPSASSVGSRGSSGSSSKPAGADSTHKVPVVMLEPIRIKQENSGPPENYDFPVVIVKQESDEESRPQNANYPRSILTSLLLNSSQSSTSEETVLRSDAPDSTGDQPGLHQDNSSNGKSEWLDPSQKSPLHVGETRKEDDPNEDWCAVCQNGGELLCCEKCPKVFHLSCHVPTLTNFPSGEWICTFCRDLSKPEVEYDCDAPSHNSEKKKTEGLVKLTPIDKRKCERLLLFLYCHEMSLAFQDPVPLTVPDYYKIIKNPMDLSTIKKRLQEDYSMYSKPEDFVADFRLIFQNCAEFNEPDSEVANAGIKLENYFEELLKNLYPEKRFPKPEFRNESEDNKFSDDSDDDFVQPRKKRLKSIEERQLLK
The following applies: Compound concentration 20.0 uM, Protein concentration 2.0 uM, Result type QC Liability.

As for `O=c1cc(C2CCNCC2)n2nc3cccc(Cl)c3c2[nH]1`, the figures for the thermal shift (ΔTm) in experiment [1] and in experiment [2] were -0.48 °C and 0.25 °C, respectively.
Consider `Oc1c(CN2CCCC2)cc(COCc2ccccc2)c2cccnc12`, for which the ΔTm is -2.69 °C in experiment [1] and -4.08 °C in experiment [2].
On the same counts, the results for `Cc1nc(-c2ccc(C(F)(F)F)cc2)sc1C(=O)NCc1ccc(OC(C)(C)C(=O)O)cc1` are -2.8 °C and -1.73 °C.
On the same counts, the results for `CC1(C)CCC(CN2CCN(c3ccc(C(=O)NS(=O)(=O)c4ccc(NCC5CCOCC5)c([N+](=O)[O-])c4)c(Oc4cnc5[nH]ccc5c4)c3)CC2)=C(c2ccc(Cl)cc2)C1` are -1.82 °C and -1.45 °C.
On the same counts, the results for `CCCN1CCC(C#N)(NC(=O)[C@H](CC(C)(C)C)NC(=O)N2CCOCC2)CC1` are -0.48 °C and 0.46 °C.
Consider `CO[C@H]1CC[C@H](N(c2cc(F)c(Oc3ncc(Cn4nccn4)cc3C(F)(F)F)cc2C(=O)O)C(=O)[C@H]2CC[C@H](C)CC2)CC1`, for which the results for the thermal shift (ΔTm) in experiment [1] and in experiment [2] were 0.94 °C and -0.09 °C, respectively.
On the same counts, the results for `CC[C@H](Nc1c(C#N)c(-c2ccc(-c3cccc(C)c3F)cc2)nc2cnccc12)C(=O)O` are -2.07 °C and -1.52 °C.
On the same counts, the results for `O=C1NC(=NCc2cccs2)SC1=Cc1ccc2ncccc2c1` are 0.38 °C and -1.13 °C.
On the same counts, the results for `Cc1ccc(-c2cn3nc(C(=O)NC4(c5ccc(F)cc5)CN(C)C4)c(C(C)C)c3c(=O)[nH]2)cc1C` are -24.1 °C and 0.46 °C.
For the compound `O=C(NC1CCNCC1)c1n[nH]cc1NC(=O)c1c(Cl)cccc1Cl`, the shift in melting temperature (ΔTm) is -0.14 °C in experiment [1] and -1.34 °C in experiment [2].
`Fc1ccc(-c2nc(-c3ccc4ccccc4c3F)[nH]c2-c2ccncc2)cc1`: the ΔTm in experiment [1] was -0.46 °C; in experiment [2], -0.4 °C.
On the same counts, the results for `Cc1cc(OCCC(C)(C)O)cc(C)c1-c1ccc(F)c2c1CC[C@H]2Oc1ccc2c(c1)OC[C@H]2CC(=O)O` are -2.75 °C and -2.29 °C.
For `C[C@H](NC(=O)c1cnc2n1[C@](C)(Cc1ccc(C#N)cc1)C(=O)N2c1cc(Cl)c(F)c(Cl)c1)C(=O)NC1(c2ccccn2)CC1`, the ΔTm in experiment [1] was 5.21 °C; in experiment [2], 0 °C.
For the compound `Cn1c(C2(NC(=O)c3ccc(NCC4CCCCC4)nc3)CCC2)nc2ccc(/C=C/C(=O)O)cc21`, the ΔTm in experiment [1] was 0.73 °C; in experiment [2], 0.39 °C.
For `CN1CCc2cc(Nc3ncc(C(F)(F)F)c(NCc4cc[nH]n4)n3)ccc2C1`, the ΔTm in experiment [1] is -1.83 °C; in experiment [2] it was -1.85 °C.
For the compound `Cn1cnc(Cn2ccc3ccc(CNCc4[nH]c5ccccc5c4[C@@H]4NC(=O)c5ccc(O)cc54)cc32)c1`, the ΔTm in experiment [1] was -1.28 °C; in experiment [2] it was 0.32 °C.
On the same counts, the results for `Nc1ncnc2c1ccn2[C@@H]1O[C@H]([C@@H](O)c2ccccc2)[C@@H](O)[C@H]1O` are -2.22 °C and -3.4 °C.
On the same counts, the results for `COc1cc2nc(C)nc(N[C@H](C)c3cc(N)cc(C(F)(F)F)c3)c2cc1O[C@H]1CCOC1` are 0 °C and 0.8 °C.
Regarding `C[C@H](CCOc1cccc(CC(=O)O)c1)N(Cc1cccc(C(F)(F)F)c1Cl)CC(c1ccccc1)c1ccccc1`, the figures for the ΔTm in experiment [1] and in experiment [2] were -6.66 °C and -0.56 °C, respectively.
On the same counts, the results for `CCCS(=O)(=O)Nc1ccc(F)c(Nc2ncnc3cnc(-n4cnc(C)c4)nc23)c1F` are -2.57 °C and -1.9 °C.
Regarding `CC[C@@H](CO)Nc1nc(Nc2cccc(NC(=O)C(C)(C)C)c2)ncc1F`, the thermal shift (ΔTm) is -2.22 °C in experiment [1] and 0.33 °C in experiment [2].
With `COc1ccc(S(=O)(=O)N2CCOCC2)cc1Nc1ccc2c(n1)N(C1CCN(C)CC1)[C@H](C)C(=O)N2C`, the ΔTm in experiment [1] is -8.74 °C; in experiment [2] it was -1.33 °C.
For `CC1CN(CC(=O)N2CC(C)(C)c3nc(CO)c(Cc4ccc(F)cc4)cc32)C(CN2CCOCC2C)CN1` (configuration not stated), the ΔTm is -2.32 °C in experiment [1] and -3.23 °C in experiment [2].
Take `CC(C)(O)[C@H]1CC[C@H](Nc2ccc3ncc(-c4cccc(C(F)(F)F)c4)n3n2)CC1`: the results for the ΔTm in experiment [1] and in experiment [2] were -0.97 °C and -1.82 °C, respectively.
On the same counts, the results for `CCCCc1oc2ccccc2c1C(=O)c1cc(I)c(OCCN(CC)CC)c(I)c1` are -4.02 °C and -4.38 °C.
For `CCCS(=O)(=O)N[C@H]1C[C@@H](N(C)c2ncnc3[nH]ccc23)C1`, the thermal shift (ΔTm) is -0.54 °C in experiment [1] and -3.66 °C in experiment [2].
On the same counts, the results for `CCN(C(=O)CO)[C@H]1CN(/C(=N\C#N)Nc2cccc(OC(F)F)c2)N=C1c1ccc(Cl)c(Cl)c1` are 3.5 °C and 0.3 °C.
On the same counts, the results for `Cc1cc(-c2nc(-c3ccc(OC(F)(F)F)cc3)no2)nn1Cc1ccnc(N2CCN(C3CC3)CC2)c1` are 0.31 °C and 0.28 °C.
On the same counts, the results for `COc1cc(-c2cn[nH]c2)ccc1C(=O)Nc1ccc2c(c1)CCNCC2` are -1.67 °C and -2.57 °C.
Consider `CN(C)[C@H]1CCc2nc(NC(=O)c3cccc(Cn4cc(-c5ccc(C#N)cc5)cn4)c3)sc2C1`, for which the values for the shift in melting temperature (ΔTm) in experiment [1] and in experiment [2] were -1.88 °C and -2.75 °C, respectively.
On the same counts, the results for `CN[C@@H](C)C(=O)N[C@H](C(=O)N1CCC[C@H]1C(=O)N[C@H]1c2ccccc2C[C@H]1OCC#CC#CCO[C@@H]1Cc2ccccc2[C@@H]1NC(=O)[C@@H]1CCCN1C(=O)[C@@H](NC(=O)[C@H](C)NC)C1CCCCC1)C1CCCCC1` are -4.51 °C and -2.69 °C.
On the same counts, the results for `O=C(Nc1snnc1C(=O)Nc1ccc(N2CCCC2)cc1)c1cncc(C(F)(F)F)c1` are -0.7 °C and -1.14 °C.
On the same counts, the results for `O=C(O)c1ccc(OCCCc2ccc(OCCCCOC3CCCCC3)cc2)c(C(=O)NC2CCCC(C(=O)O)C2)c1` (configuration not stated) are 0.35 °C and 0.3 °C.
Take `Cn1cc(C(=O)O)c2ccc(N3CCC(OCc4c(-c5c(Cl)cccc5Cl)noc4C4CC4)CC3)cc21`: the shift in melting temperature (ΔTm) is -1.74 °C in experiment [1] and -2.91 °C in experiment [2].
On the same counts, the results for `CC(C)N(C(=O)C1CCOCC1)c1cc(F)c(Oc2ncc(Cn3nccn3)cc2C(F)(F)F)cc1C(=O)O` are -3.14 °C and 0.13 °C.
`CN1C(=O)Cc2ccc(-c3ccc(C[C@@H](C#N)NC(=O)[C@@H]4N[C@H]5CC[C@@H]4C5)c(F)c3)cc21`: the thermal shift (ΔTm) in experiment [1] is -1.1 °C; in experiment [2], 0.19 °C.
On the same counts, the results for `C[C@@H]1COCCN1c1cc(=O)n2c(n1)N(Cc1cncc(Cl)c1)[C@H](C(F)(F)F)CC2` are -0.07 °C and -0.61 °C.
On the same counts, the results for `CNS(=O)(=O)c1ccc(N(C)C)c(Nc2ncnc3cc(OC)c(OC)cc23)c1` are -3.63 °C and -2.8 °C.
As to `COc1cc(N[C@@H]2CCCC[C@]2(O)C(F)(F)F)ccc1F`, the ΔTm is -2.92 °C in experiment [1] and -2.59 °C in experiment [2].
On the same counts, the results for `Cc1cccc(CC(=O)N2CCc3c2ccc(-c2cn(C)c4ncnc(N)c24)c3F)n1` are -0.38 °C and -2.22 °C.
On the same counts, the results for `O=C(O)C[C@H]1CCn2c1c(Sc1ccc(Cl)cc1)c1ccc(F)cc12` are 0 °C and -1.67 °C.
On the same counts, the results for `CN(C)C/C=C/C(=O)Nc1cccc(S(=O)(=O)N2CCC(NC(=O)c3n[nH]cc3NC(=O)c3c(Cl)cc(Cl)cc3Cl)CC2)c1` are -1.08 °C and 0.7 °C.
Consider `COc1ccc(F)c(F)c1C(=O)c1cnc(NC2CCN(S(C)(=O)=O)CC2)nc1N`, for which the figures for the ΔTm in experiment [1] and in experiment [2] were 0.74 °C and -1.4 °C, respectively.
With `CC(C)(C)OC(=O)CN(Cc1ccc(Cl)cc1)Cc1ccc([N+](=O)[O-])s1`, the ΔTm was -2.44 °C in experiment [1] and -2.89 °C in experiment [2].
On the same counts, the results for `COCCCS(=O)(=O)c1cc(C)c(-c2ccc(F)c3c2CC[C@H]3Oc2ccc3c(c2)OC[C@H]3CC(=O)O)c(C)c1` are -0.25 °C and -0.22 °C.
Take `CCCCCCCN(CCc1ccc(SC(C)(C)C(=O)O)cc1)C(=O)Nc1ccc(F)cc1F`: the thermal shift (ΔTm) in experiment [1] is -1.9 °C; in experiment [2], -3.36 °C.
